Assay outcomes as filed in PubChem BioAssay.
Shown are actives, neighbours in structure and some others; about 28% of the full set was active somewhere.
CYP2C9 inh – human CYP2C9 inhibition; CYP2C9 Supersomes, luciferin-H conversion, luminescence; inhibition, % at 5 µM; actives 20% (n = 96,000);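 active means blocking of liver enzyme CYP2C9 beyond about 50% at 5 µM, limit read from the data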
Target sequence (P11712 whole entry, looked up): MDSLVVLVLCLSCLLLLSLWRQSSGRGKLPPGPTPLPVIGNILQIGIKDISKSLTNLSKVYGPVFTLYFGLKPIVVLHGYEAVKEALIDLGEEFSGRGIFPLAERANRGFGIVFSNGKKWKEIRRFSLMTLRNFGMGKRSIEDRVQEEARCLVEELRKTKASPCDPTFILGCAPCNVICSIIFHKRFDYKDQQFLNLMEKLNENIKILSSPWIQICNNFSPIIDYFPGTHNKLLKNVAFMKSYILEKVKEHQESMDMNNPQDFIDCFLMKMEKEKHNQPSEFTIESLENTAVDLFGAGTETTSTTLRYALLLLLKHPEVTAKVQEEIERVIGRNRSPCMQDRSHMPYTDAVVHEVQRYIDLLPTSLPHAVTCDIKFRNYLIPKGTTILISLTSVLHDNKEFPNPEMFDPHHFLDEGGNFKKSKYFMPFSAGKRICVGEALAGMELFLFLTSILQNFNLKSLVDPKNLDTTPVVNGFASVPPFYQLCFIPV
CYP2C19 inhib – blocks human cytochrome P450 2C19; P33261; CYP2C19 Supersomes, luciferin-H EGE luminescence, 30 min; inhibition, % at 5 µM; actives 21% (n = 96,000); AID 778;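 active means CYP2C19 inhibition above a set limit at 5 µM in the primary screen, cut at about 50% in these data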;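 further: plate controls were negative control wells for no effect and 2.5 mM tranylcypromine positive control for full effect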
CYP2C9 activ – increases human cytochrome P450 2C9 activity; P11712; AID 1024; actives 1.4% (n = 96,000); recombinant CYP2C9, luciferin-H conversion, luminescence; hits give high values; factor 1 = untreated enzyme, 0 = blocked; activation factor at 5 µM;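 active means activation factor of 2 or more for CYP2C9 at a 5 µM dose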;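 further: 0 = sulfaphenazole-blocked wells and 1 = vehicle-only wells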
Pyk2 oligo antag – antagonists of human Pyk2 oligomerization | z-score (the deposit names both 25 µM and 10 µM) | Q14289 | actives 0.83% (n = 99,000) | AID 1347419 | Q293 cells, Pyk2 FERM NanoBiT luminescence; hits give low values;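 active means Z-score of -3 or lower, scaled per plate to the spread of control and sample wells; inactive means z-score above -3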;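 further: negative z-score means lost luminescence so less FERM oligomerization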
CYP2C19 activ – cytochrome P450 2C19 (human) activation; 96,000 tested, under 10 active; activation factor at 5 µM; P33261; recombinant CYP2C19, luciferin-H EGE luminescence; hits give high values; 0 = fully inhibited enzyme, 1 = untreated enzyme;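 active means activation factor of at least 2 at 5 µM in the primary screen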;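 further: 0 = wells with 2.5 mM tranylcypromine and 1 = vehicle-only wells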
* hit, by the source's call; x = no result given.

SMILES	CYP2C9 inh	CYP2C19 inhib	CYP2C9 activ	Pyk2 oligo antag	CYP2C19 activ
Cc1ccc(NC(=O)C2CC(=O)N(c3ccc4c5c(cccc35)CC4)C2)cc1 (stereo not drawn)	56*	26	0.4	-0.11	0.7
Cc1ccc(NCc2nnc(SCc3ccc(C#N)cc3)n2Cc2ccco2)c(C)c1	94*	92*	0.1	0.26	0.1
CC1(C)CC(=O)c2sc(NC(=O)c3ccc4ncsc4c3)nc2C1	17	-14	0.8	x	1.1
Cc1noc(C)c1CSCC(=O)OCC(=O)NC1CCCCC1	12	20	0.9	1.8	0.8
CC(C)N(C(=O)CSc1nnc(CN2CCCCCC2=O)n1-c1ccccn1)C(C)C	-9	-3	1.1	-0.97	1
O=C(Cc1ccc(F)cc1)NCCc1ccccc1	50*	68*	0.5	-0.04	0.3
COc1cccc(C(=O)Nc2ncc3c(n2)CC(C)CC3=O)c1 (stereo not drawn)	22	5	0.8	1.5	0.9
COc1ccccc1N1CCN(S(=O)(=O)c2cccs2)CC1	83*	28	0.2	0.19	0.7
Brc1ccc(-c2nn3c(Cc4ccccc4)nnc3s2)o1	13	68*	0.9	-0.43	0.3
CCCc1[nH]n(-c2nc3ccccc3s2)c(=O)c1C=NCCN1CCOCC1	10	-14	0.9	0.47	1.1
CCOC(=O)c1ccc(NC(=O)CN(c2ccc(C)cc2)S(=O)(=O)c2c(C)n[nH]c2C)cc1	76*	19	0.2	-3.4*	0.8
NC1=NC2(CCCCCC2)n2c(nc3ccccc32)N1	5	0	0.9	0.87	1
CSCCC(NC(=O)c1cncc(Br)c1)C(=O)O (stereo not drawn)	15	17	0.9	0.02	0.8
CCOc1ccc(NS(=O)(=O)c2ccc3[nH]cc(C(=O)NC(C)CC)c(=O)c3c2)cc1 (stereo not drawn)	x	x	x	-0.06	x
COCCOC(=O)C1=C(C)N=C2SCCC(=O)N2C1c1cccc(Br)c1 (stereo not drawn)	47	30	0.5	-0.34	0.7
CCOC(=O)CSc1nnc(-c2cccc(Cl)c2)n1CC	7	52*	0.9	0.72	0.5
O=C1C2C3C=CC(C3=C(c3ccccc3)c3ccccc3)C2C(=O)N1CCO (stereo not drawn)	18	15	0.8	-0.69	0.9
O=C(CCC(=O)OCC(=O)c1ccc(Br)cc1)Nc1ccc(Br)c2cccnc12	-199	31	3*	0.75	0.7
COc1ccc(C2(C(=O)N3CCOCC3)CCOCC2)cc1OC	-9	2	1.1	-0.66	1
CCCC(=O)Nc1sc(C)c(-c2ccc(OC)cc2)c1C#N	x	x	x	-0.13	x
CCOc1ccc(CCNC(=O)COC(=O)c2cccnc2OCC)cc1OCC	87*	77*	0.1	-0.18	0.2
CCN1C(=O)C2C(C1=O)N1C(c3cccs3)C3C(=O)N(CC)C(=O)C3N1C2c1cccs1 (stereo not drawn)	-2	1	1	0.62	1
COc1ccc(CNc2ccc3c(c2)ncn3-c2ccccc2OC)cc1	54*	52*	0.5	-0.63	0.5
CCOC(=O)C(C)Oc1ccc(C2NC(=O)NC(C)=C2C(C)=O)cc1Br (stereo not drawn)	72*	31	0.3	0.08	0.7
CCNC(=S)N/N=C/c1ccc(OCC(=O)Nc2ccc(OC)cc2)c(OC)c1	x	x	x	-0.34	x
SMILES	CYP2C9 inh	CYP2C19 inhib	CYP2C9 activ	Pyk2 oligo antag	CYP2C19 activ
Cc1nc(SCn2nnc3ccccc3c2=O)c2c(C)c(C)sc2n1	25	26	0.8	x	0.7
O=C(CCC(=O)c1cccs1)NCc1ccc(F)cc1	-71	72*	1.7	1.7	0.3
COCCN1C(=O)c2oc3cc(C)c(C)cc3c(=O)c2C1c1cccc(O)c1 (stereo not drawn)	x	x	x	-1.7	x
O=C(NCCSCc1ccccc1)c1ccc(C2SCC(=O)N2Cc2ccccc2)cc1 (stereo not drawn)	97*	92*	0	-0.78	0.1
O=C(Cc1nc(-c2ccc(Br)s2)cs1)NCCN1CCOCC1	34	77*	0.7	-0.77	0.2
c1nc(NCCN2CCOCC2)c2sc3nc(N4CCOCC4)c4c(c3c2n1)CCC4	16	8	0.8	2.5	0.9
C=CC[N+](C)(C)C/C(Cl)=C(\Cl)c1ccccc1	55*	-14	0.5	0.25	1.1
Cc1cccc(CN(CC(=O)N/N=C/c2ccco2)S(=O)(=O)c2ccc(Cl)cc2)c1	93*	100*	0.1	0.36	0
CCOC(=O)c1sc(=S)n(-c2ccccc2Cl)c1SC	17	20	0.8	-1.6	0.8
COc1ccc(N(CC(=O)Nc2cc(C)on2)S(=O)(=O)c2ccc(Cl)cc2)cc1	-5	-3	1.1	-1.4	1
COc1ccccc1NC(=O)CN1CCC(C(=O)c2ccc(F)cc2)CC1	-11	52*	1.1	0.22	0.5
CC(C)C(c1nnnn1C1CCCC1)N1CCCCC1 (stereo not drawn)	-8	-32	1.1	0.31	1.3
O=C(NCCCn1ccnc1)c1cc(C2CC2)on1	59*	85*	0.4	x	0.1
CC(C)NC(=O)c1cc2ccccc2o1	x	x	x	0.47	x
COc1ccc(S(=O)(=O)n2nc(C)cc2C)c(C)c1C	-142	31	2.4*	-0.09	0.7
CCS(=O)(=O)N1CCCC(C(=O)NC2CCCC2)C1 (stereo not drawn)	5	21	0.9	-2	0.8
Cc1nc2c(C(=O)NCCc3ccccc3Cl)c[nH]n2c(=O)c1Cl	x	x	x	0.56	x
O=C(O)c1cc(Cl)c2ccccc2c1O	79*	20	0.2	0.17	0.8
O=C1C2C3C=CC(C2C(=O)N1CCCO)C1C2C(=O)N(CCCO)C(=O)C2C31 (stereo not drawn)	-6	-12	1.1	1	1.1
O=C(c1ccc2c(c1)OCO2)N(CC1CCCO1)C1(C(=O)NC2CCCC2)CCCCC1 (stereo not drawn)	55*	51*	0.5	-0.29	0.5
CSc1snc(SCC(N)=O)c1C#N	3	-1	1	-0.36	1
COC(=O)Nc1ccc(S(=O)(=O)Nc2ccc(C)cc2)cc1	17	7	0.8	x	0.9
C=CCn1c(CNC(=O)c2cccs2)nnc1SCC(=O)c1ccc(Br)cc1	61*	46	0.4	0.77	0.5
Cn1cnnc1Sc1nc2ccccc2nc1NS(=O)(=O)c1ccccc1	97*	7	0	-0.79	0.9
